This is an account of results in PubChem BioAssay (NCATS).

Assay [1] can be described thus: AP1 Signaling Pathway (AID 357). Also: % is scaled to controls: 0 for no effect and ±100 for the full control effect. As to conditions: ME-180 AP-1-bla reporter, EGF-induced, beta-lactamase ratio, 5 h. In short, it runs like this:
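AP-1-bla ME-180 cells with beta-lactamase reporter under AP-1 response element, stimulated with EC50 EGF; compounds titrated, 5 hours at 37 degrees Celsius. CCF4 read at 460/530 nm ratio; positive and negative modulators judged by AC50.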

Assay [2] addresses Cytochrome P450 1A2 (Homo sapiens) (UniProt P05177). Put plainly: p450-cyp1a2 (AID 410; calls by dose curve; also: potency is read from the fitted curve at half-maximal effect;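 as to activity change, negative = inhibition: -100% = full effect of reference inhibitor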). The settings on record: recombinant CYP1A2, luciferin-ME demethylation, luminescence; series mostly up to 25.6 µM. In short, it runs like this: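 Luminescent demethylation readout: Luciferin-ME (100uM, equal to Km) turned over by 20nM CYP1A2 for 60 min at room temperature after NADPH regeneration addition, following 10 min compound preincubation. Normalization used 57 uM furafylline as full inhibition.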

Assay [3] can be described thus: NFAT Signaling Pathway (AID 444).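 Also: carbachol stimulus at about its EC50 of 1 µM final; % is scaled to controls: 0 for no effect and ±100 for the full control effect.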 The settings on record: Jurkat NFAT-bla M1, carbachol, beta-lactamase ratio, 5 h. In short, it runs like this: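 Jurkat cells with NFAT-driven β-lactamase reporter and co-expressed M1 receptor, stimulated with carbachol (final 1 uM, ~EC50), compound titration, 5 h at 37 °C. CCF4 loaded 1 h at RT; 460/530 nm ratio gave %activity and AC50.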

Assay [4] can be described thus: Stat Signaling Pathway (AID 446).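 Also: ME-180 cervical cancer cells given 40 pM IL-6 alongside compound; SIE-controlled beta-lactamase reporter measured as 460/530 nm FRET emission ratio; % is scaled to controls: 0 for no effect and ±100 for the full control effect.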 The settings on record: ME-180 (cervical carcinoma) SIE beta-lactamase reporter, IL-6 stimulated, 5 h. In short, it runs like this:
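Compound effects on IL-6-induced STAT reporter activity were measured in ME-180 cells. After overnight culture, cells were co-treated with 40 pM IL-6 for 5 hrs before beta-lactamase substrate loading at room temperature.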

The target in assay [5] is Glucocorticoid receptor (Homo sapiens) (UniProt P04150). Put plainly: GR-GFP Redistribution (AID 450;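 active = compounds whose dose series gives a full or clear partial fitted curve of increased nuclear translocation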; also: potency is read from the fitted curve at half-maximal effect). As to conditions: U2OS GR-GFP nuclear translocation, laser cytometry, 2 h.
Chain of Glucocorticoid receptor (Homo sapiens) (P04150 whole entry, looked up): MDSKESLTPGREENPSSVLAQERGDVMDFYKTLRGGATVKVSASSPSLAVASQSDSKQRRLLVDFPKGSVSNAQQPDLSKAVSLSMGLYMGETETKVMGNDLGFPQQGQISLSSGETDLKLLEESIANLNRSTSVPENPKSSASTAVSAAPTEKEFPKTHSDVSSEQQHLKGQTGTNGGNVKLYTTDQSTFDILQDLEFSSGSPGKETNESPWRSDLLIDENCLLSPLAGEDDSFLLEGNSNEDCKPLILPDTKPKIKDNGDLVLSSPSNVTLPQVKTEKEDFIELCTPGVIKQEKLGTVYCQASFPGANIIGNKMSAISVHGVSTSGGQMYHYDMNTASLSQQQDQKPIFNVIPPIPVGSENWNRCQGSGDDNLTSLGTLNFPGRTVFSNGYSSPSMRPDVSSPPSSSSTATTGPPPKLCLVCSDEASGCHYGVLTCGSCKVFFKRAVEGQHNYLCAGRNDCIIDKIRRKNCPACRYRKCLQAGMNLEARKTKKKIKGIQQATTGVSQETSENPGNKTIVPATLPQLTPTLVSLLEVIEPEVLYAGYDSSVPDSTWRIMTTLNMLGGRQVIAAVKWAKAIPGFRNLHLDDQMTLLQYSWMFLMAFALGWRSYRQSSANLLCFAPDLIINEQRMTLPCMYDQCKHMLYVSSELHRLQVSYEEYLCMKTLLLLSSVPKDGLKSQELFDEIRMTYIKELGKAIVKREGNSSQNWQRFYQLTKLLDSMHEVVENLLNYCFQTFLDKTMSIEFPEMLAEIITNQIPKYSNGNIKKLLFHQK
The target is the same in assay [6]. Put plainly: GR-EFC Redistribution (AID 451; calls by dose curve; also: potency is read from the fitted curve at half-maximal effect). The settings on record: CHO-K1 GR-EFC translocation, beta-gal luminescence, 2 h. In short, it runs like this:
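CHO-K1 cells expressing nuclear EA and GR-ED fragments of b-gal; compounds titrated up to 46 uM final, 2 h at 37 C. GR nuclear translocation read as complemented b-gal luminescence after 1 h RT detection.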

The target of assay [7] is Mitogen-activated protein kinase 10 (Mus musculus) (UniProt Q61831). Put plainly: JNK3 AlphaScreen Assay (AID 530).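 Also: kinase came from lysate of stimulated human HepG2 cells; signal reports phosphorylation of biotinylated GST-cJun 1-79 at Ser73 with 10 µM ATP; % is scaled to controls: 0 for no effect and ±100 for the full control effect.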 The settings on record: JNK3 lysate, c-Jun phosphorylation; series mostly up to 25.6 µM. In short, it runs like this:
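Activity was read by AlphaScreen after JNK3-containing HepG2 lysate (cytokine pre-activated) phosphorylated biotinylated GST-cJun with 10 uM ATP at room temperature. Phospho-Ser73 cJun antibody with Protein-A acceptor beads provided detection.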
On the technique in general: Alpha assays give light when donor and acceptor beads are brought close together.

Assay [8] has as its target Lysosomal acid glucosylceramidase (Homo sapiens) (UniProt P04062). Put plainly: Glucocerebrosidase-p2 (AID 348; in the data active = potency below about 10 µM; also: potency is read from the fitted curve at half-maximal effect). As to conditions: purified GBA, blue fluorogenic substrate, 40 min. In short, it runs like this: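 Normal human glucocerebrosidase (0.2 nM) with blue fluorogenic substrate (80 uM final) in citrate/phosphate pH 5.9 with 10mM sodium taurocholate, 0.01% tween-20; 40 min RT, NaOH/glycine stop; fluorescence Ex 365/Em 440; AC50 from a titration from 0.6 nM upwards.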

Assay [9] is described as follows: Cell Viability - BJ (AID 421; calls by dose curve;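 also: potency is read from the fitted curve at half-maximal effect; cells exposed to compound for 40 hours at 37 °C before readout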). As to conditions: BJ fibroblast viability, qHTS. In short, it runs like this:
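Luminescent ATP signal (CellTiter-Glo, 20 min at room temperature) served as the read-out of viable BJ cells after 40 hours of compound treatment. Responses were scaled between DMSO and 100 uM tamoxifen, and AC50 values were obtained by Hill modeling.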
(qHTS replaces the single test concentration by a dilution series.)

A short description of assay [10]: Cell Viability - Jurkat (AID 426;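 active = dose-dependent loss of cell ATP signal giving a full or clear fitted curve, ranked by lower potency value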;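 also: potency is read from the fitted curve at half-maximal effect; cells exposed to compound for 40 hours at 37 °C before ATP read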). As to conditions: qHTS. In short, it runs like this: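 Cytotoxicity taken as drop in cellular ATP (CellTiter-Glo luminescence, 20 min room temperature) after 40 hr, 37C treatment of 5000 Jurkat Clone E6-1 cells per well; concentration-response fitted with Hill equation for AC50.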
Assay [11] can be described thus: Cell Viability - Hek293 (AID 427;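 active = compounds whose dose-response curve shows a full or clear partial loss of cell viability, called from curve shape rather than a numeric limit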;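 also: potency is read from the fitted curve at half-maximal effect; cells exposed to compound for 40 hours at 37 °C before reading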). The settings on record: qHTS. In short, it runs like this:
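Luminescent ATP read-out (CellTiter-Glo, 20 min RT) after 40 hr compound exposure at 37 °C in complete medium. Signal normalized to DMSO (basal) and 100 uM tamoxifen (100% inhibition); concentration-response fitted with the standard Hill equation to give AC50.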

Assay [12] is described as follows: Cell Viability - HepG2 (AID 433; calls by dose curve; also: potency is read from the fitted curve at half-maximal effect). As to conditions: qHTS. In short, it runs like this: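 Read-out is luciferase-based quantitation of cellular ATP as a measure of viable HepG2 cells after 40 h treatment at 37 °C. Signal decrease is scaled between DMSO-only and 100 uM tamoxifen controls, with AC50 fitted by the Hill equation.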
A short description of assay [13]: Cell Viability - MRC5 (AID 434; calls by dose curve;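 also: potency is read from the fitted curve at half-maximal effect; cells exposed to compound for 40 hours at 37 °C; potency reflects cytotoxicity seen as loss of intracellular ATP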). As to conditions: MRC5 lung fibroblast viability, qHTS. In short, it runs like this:
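ATP luminescence read-out (CellTiter-Glo, 20 min RT) after 40 hr, 37 °C compound exposure of 1500 MRC5 cells/well. Data normalized to DMSO (basal) and 100 uM tamoxifen (100% inhibition); AC50 from standard Hill equation.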

Assay [14] can be described thus: Cell Viability - SK-N-SH (AID 435; calls by dose curve; also: potency is read from the fitted curve at half-maximal effect). The settings on record: SK-N-SH neuroblastoma cell viability qHTS. In short, it runs like this: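 Luminescent ATP signal served as the viability read-out after 40 hours of compound treatment of human neuroblastoma SK-N-SH cells. Concentration-response data, scaled between DMSO and 100 uM tamoxifen, gave AC50 values by standard Hill modeling.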

Assay [15] in a line: Cell Viability - N2a (AID 540; active = well fitted curve in the direction sought with a large enough effect; an effect the other way counts as inactive or inconclusive;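 also: plate controls were DMSO alone for no effect and tamoxifen control for full effect; nearly all actives have a fitted effect of over 45% in size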). The settings on record: N2a mouse neuroblastoma cell viability; activity change, negative = cytotoxicity: at 92.2 µM (top of the series). In short, it runs like this: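 CellTiter-Glo ATP luminescence, read 20 min after reagent at room temperature, reported viability following 40 h compound treatment at 37 °C. N2a mouse neuroblastoma cells seeded 1500/well; Hill equation gave AC50.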

A short description of assay [16]: Cell Viability - NIH 3T3 (AID 541; active = well fitted curve in the direction sought with a large enough effect; an effect the other way counts as inactive or inconclusive;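 also: plate controls were DMSO alone for no effect and tamoxifen positive control for full effect; nearly all actives have a fitted effect of over 25% in size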). As to conditions: NIH 3T3 cell viability, qHTS; activity change, negative = cytotoxicity: at 92.2 µM (top of the series). In short, it runs like this: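 Intracellular ATP (CellTiter-Glo luminescence, 20 min at room temperature) measured after 40 hr compound exposure at 37 °C of 1000 NIH 3T3 mouse fibroblasts/well in complete medium; AC50 derived by Hill-equation modelling of qHTS concentration-response curves.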

The nature of assay [17]: Cell Viability - HUV-EC-C (AID 542; active = well fitted curve in the direction sought with a large enough effect; an effect the other way counts as inactive or inconclusive; also: % is scaled to controls: 0 for no effect and ±100 for the full control effect; nearly all actives have a fitted effect of over 35% in size). The settings on record: HUV-EC-C endothelial cell viability, qHTS; series mostly up to 92.2 µM. In short, it runs like this:
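CellTiter-Glo luminescence measured ATP loss in HUV-EC-C cells (1000/well) after 40 hr compound exposure at 37 °C, in complete culture medium. Concentration-response data were Hill-fitted to give AC50.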

Assay [18] in a line: Cell Viability - H-4-II-E (AID 543; active = well fitted curve in the direction sought with a large enough effect; an effect the other way counts as inactive or inconclusive; also: % is scaled to controls: 0 for no effect and ±100 for the full control effect; nearly all actives have a fitted effect of over 35% in size). The settings on record: H-4-II-E rat hepatoma viability; series mostly up to 92.2 µM. In short, it runs like this:
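CellTiter-Glo luminescence (intracellular ATP) measured after 40 h compound exposure at 37 °C in H-4-II-E rat hepatoma cells seeded at 1500/well. Values are AC50s fitted with the standard Hill equation.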

A short description of assay [19]: Cell Viability - SH-SY5Y (AID 544; active = well fitted curve in the direction sought with a large enough effect; an effect the other way counts as inactive or inconclusive;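 also: 0% = DMSO alone and -100% = 100 µM tamoxifen; nearly all actives have a fitted effect of over 55% in size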). As to conditions: SH-SY5Y neuroblastoma cell viability; viability change, negative = cytotoxic: at 92.2 µM (top of the series). In short, it runs like this:
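Cytotoxicity measured via ATP-dependent luciferase luminescence (CellTiter-Glo) following 40 h, 37 °C exposure of 1500 SH-SY5Y cells per well. Concentration-response data were fitted with the standard Hill equation to give AC50.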

Assay [20] can be described thus: Cell Viability - Renal Proximal Tubule (AID 545; active = well fitted curve in the direction sought with a large enough effect; an effect the other way counts as inactive or inconclusive;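 also: 0% = DMSO only and -100% = 100 µM tamoxifen; nearly all actives have a fitted effect of over 40% in size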). As to conditions: renal proximal tubule cells viability, primary cells of rat origin; activity change, negative = cytotoxicity: at 91.7 µM (top of the series). In short, it runs like this:
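Luminescent ATP signal (CellTiter-Glo) served as the viability read-out after 40 hr compound exposure of freshly isolated rat proximal tubule cells at 37 °C. Concentration-dependent ATP loss was fitted with the Hill equation to give AC50.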

“And” between values parts separate entries of the source, which are not always exact repeats. Equal entries are not always repeated. A number with no mark means an inactive call. Results filed as inconclusive are left out. The source made the active and inactive calls. Unless noted, calls follow the shape of the dose curve; as a rule, active = well fitted curve in either direction with a large enough effect (not every such curve was filed as active); inconclusive = small, poorly fitted or top-dose-only effect, or another doubt; inactive = flat fitted curve, though single readings scatter.

Chain of Cytochrome P450 1A2 (Homo sapiens) (P05177 whole entry, looked up): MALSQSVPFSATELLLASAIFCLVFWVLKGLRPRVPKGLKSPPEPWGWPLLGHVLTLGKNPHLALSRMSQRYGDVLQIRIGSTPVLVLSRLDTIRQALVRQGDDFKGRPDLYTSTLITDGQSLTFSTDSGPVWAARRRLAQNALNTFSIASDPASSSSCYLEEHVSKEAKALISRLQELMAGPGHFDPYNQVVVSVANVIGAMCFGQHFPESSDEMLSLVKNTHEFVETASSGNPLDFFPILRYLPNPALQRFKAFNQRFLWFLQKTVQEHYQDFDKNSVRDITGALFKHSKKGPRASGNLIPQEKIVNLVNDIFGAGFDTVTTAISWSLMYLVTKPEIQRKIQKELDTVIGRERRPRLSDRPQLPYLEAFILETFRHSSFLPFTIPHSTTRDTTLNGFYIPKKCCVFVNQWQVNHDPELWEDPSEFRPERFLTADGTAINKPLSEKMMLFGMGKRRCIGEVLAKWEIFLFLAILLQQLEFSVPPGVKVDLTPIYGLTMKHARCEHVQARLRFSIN
Chain of Lysosomal acid glucosylceramidase (Homo sapiens) (P04062 whole entry, looked up): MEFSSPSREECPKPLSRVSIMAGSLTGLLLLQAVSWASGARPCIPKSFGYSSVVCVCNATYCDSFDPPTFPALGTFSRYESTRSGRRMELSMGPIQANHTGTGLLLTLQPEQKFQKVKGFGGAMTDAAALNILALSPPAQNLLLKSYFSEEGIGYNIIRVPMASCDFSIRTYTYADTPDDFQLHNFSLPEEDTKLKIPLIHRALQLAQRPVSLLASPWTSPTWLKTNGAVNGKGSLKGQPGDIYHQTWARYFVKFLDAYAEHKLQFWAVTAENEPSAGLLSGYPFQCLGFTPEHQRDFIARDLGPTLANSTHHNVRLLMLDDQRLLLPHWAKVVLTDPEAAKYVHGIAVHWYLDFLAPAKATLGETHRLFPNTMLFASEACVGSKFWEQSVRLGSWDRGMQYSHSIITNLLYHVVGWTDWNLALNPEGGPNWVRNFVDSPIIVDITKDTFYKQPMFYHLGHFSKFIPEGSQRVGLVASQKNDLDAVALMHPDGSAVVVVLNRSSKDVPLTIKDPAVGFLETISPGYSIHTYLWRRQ

With `CCOc1ccc(Cc2nccc3cc(OCC)c(OCC)cc23)cc1OCC`, the values for the activity change, negative = inhibition in assay [1] (at 17.2 µM (top of the series)) and in assay [3] (at 17.2 µM (top of the series)) were -1.91% and -11.6%, respectively. Also, the Potency was 10 µM (active) in assay [2], above 20.6 µM in [5] and above 20.6 µM in [6]. In addition, the activity, negative = inhibition in assay [4] (at 17.2 µM (top of the series)) is -1.62%. Also, the call in [7] was inactive.

Regarding `COc1c(C)c2c(c(O)c1C/C=C(\C)CCC(=O)O)C(=O)OC2`, the activity change, negative = inhibition was 6.58% in [1] (at 17.2 µM (top of the series)) and -1.42% in [3] (at 17.2 µM (top of the series)). In addition, in [2], the Potency was 31.6 µM (active). In [4] (at 17.2 µM (top of the series)), the activity, negative = inhibition was 8.02%. Moreover, in assay [7], the outcome was inactive.

For the molecule `O=C(CCCN1CCC(O)(c2ccc(Br)cc2)CC1)c1ccc(F)cc1`, the activity change, negative = inhibition in assay [1] (at 17.2 µM (top of the series)) was 13.1%; in assay [3] (at 17.2 µM (top of the series)), -24.7%. Further, the results for the Potency in [2], in [5] and in assay [6] were 5.01 µM (active), above 20.6 µM and above 20.6 µM, respectively. For the same molecule, in assay [4] (at 17.2 µM (top of the series)), the activity, negative = inhibition is 1.5%. Moreover, the call in [7] was inactive.

For the molecule `CCCCOc1cc(C(=O)NCCN(CC)CC)c2ccccc2n1`, the activity change, negative = inhibition in assay [1] (at 17.2 µM (top of the series)) was 13.7% and 13.1% and 14.9%; in assay [3] (at 17.2 µM (top of the series)), 3.91% and -0.708% and -6.28%. For the same molecule, the Potency in [2] is 5.01 µM (active); in [5], above 20.6 µM; in assay [6] it was above 20.6 µM. The activity, negative = inhibition in assay [4] (at 17.2 µM (top of the series)) is 0.235% and -1.92% and -8.41%. Also, in [7], the molecule was called inactive.

In the case of `O=C1CCC(c2ccc(-n3ccnc3)cc2)=NN1`, the results for the activity change, negative = inhibition in [1] (at 38 µM (top of the series)) and in assay [3] (at 38 µM (top of the series)) were 14.9% and 3.77%, respectively. The Potency in assay [2] was 0.158 µM (active); in assay [5], above 46 µM; in assay [6], above 46 µM. The activity, negative = inhibition in assay [4] (at 38 µM (top of the series)) was 9.57%. Besides, the call in [7] was inactive.

On to `CN(C)CC/C=C1\c2ccccc2Sc2ccc(Cl)cc21`, for which the Potency is above 11.4 µM in [8]; 1.58 µM (active) and 3.98 µM (active) in [2]; > 20.6 µM and > 46 µM in assay [5]; > 20.6 µM and > 9.22 µM in [6]. The activity change, negative = inhibition in assay [1] (at 7.69 µM (top of the series)) was 20.4%. In addition, in [7], the molecule was called inactive.

In the case of `CC(=O)Oc1ccc(C(c2ccc(OC(C)=O)cc2)c2ccccn2)cc1`, the activity change, negative = inhibition in assay [1] (at 17.2 µM (top of the series)) is -26.3% and -21%; in [3] (at 17.2 µM (top of the series)), 7.84% and -13.9%. Besides, the Potency result in assay [2], in assay [15], in assay [16], in assay [17], in assay [18] and in [19] was “inactive” in each case. In addition, the Potency in assay [9], in assay [10], in [11], in [12], in assay [13] and in [14] was above 92 µM throughout. In addition, the call in [7] was inactive. Besides, in assay [20], the activity change, negative = cytotoxicity is -2.53%.
